# eIF4H inh = inhibitors of RNA binding by human eIF4H; 290,000 tested, 0.94% active; eIF4H fluorescence polarization binding assay; inhibition, % at 35 µM; Q15056;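 further: calls also rest on retests at 20 µM and on dose response follow-up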
# PABP1 MLLE inh = inhibitors of microRNA-mediated deadenylation, human PABP1 MLLE binding | P11940 | GST-MLLE / FITC-PAM2 fluorescence polarization | inhibition, % at 20 µM | 360,000 tested, 0.36% active | AID 588489; in the data active means inhibition above about 35%, passing the limit was not always enough;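 further: plate controls were DMSO wells with GST-MLLE for no effect and wells lacking GST-MLLE protein for full effect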
# PABP FP inh = blocks human PABP binding to poly(A) RNA. fluorescence polarization. calls only at 35 µM. 290,000 tested, 1% active. AID 2014;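 further: calls also rest on retests at 20 µM and on dose response follow-up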
# eIF4E-4G inh = blocks eIF4E binding to eIF4G | P63073+Q04637 | TR-FRET eIF4E-eIF4GI(517-606) binding, 2 h | inhibition, % at 21.7 µM | 220,000 tested, 0.37% active | AID 782;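 active means inhibition above about 30%, limit read from the data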;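 further: 0% = full FRET control wells and 100% = background wells lacking eIF4GI fragment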
# The depositor's hits bear a star; i = inactive; u = inconclusive; x = not tested or not shown; + = active, no number; [ ] = remark or other dose. In the library only some 1.5% were active in any assay of this set; here they are far more common. Unless noted, how the calls were made is not given here.
SMILES,eIF4H inh,PABP1 MLLE inh,PABP FP inh,eIF4E-4G inh
c1cc2c3c(cccc3c1)NC1(CCCC1)N2,x,43.4*,x,x
Cc1cc(Br)cn2c(Cc3ccsc3)c(-c3ccc(F)cc3)nc12,x,7.8,x,x
c1ccc(-n2nnc3cnccc32)cc1,-10.9,4.9,i,30.6*
CCC(=O)Nc1sc2c(c1C(N)=O)CCC2,-5.8,3.5,i,-15.5
NC(=O)c1c(NC(=O)c2ccccc2)sc2c1CCN(Cc1ccccc1)C2,u,-4.6,u,x
Cc1cccc(-n2[nH]c(C)c(C=Nc3ccc4[nH]c(=O)[nH]c4c3)c2=O)c1,60.9*,17.3,+,5.4
Cc1nc(Oc2ccccc2)c2ccsc2n1,74.7*,7.2,+,-2.1
CCNc1ccc(Br)cc(C(=O)/C=C/c2ccc(Cl)cc2)c1=O,34.0,-83.1,i,8.2
O=C(Cn1c2[n+](c3ccc(C(F)(F)F)cc31)CCCCC2)Nc1ccccc1,5.3,-106.0,i,34.0*[fluorescence artefact?]
O=C(OCn1nnc2ccccc2c1=O)c1cc2ccccc2o1,-7.3,-0.5,i,97.8*
CC(=O)N1CCc2cc(N=NC3=C(O)CC(C)(C)CC3=O)ccc21,100.8*,-94.6,+,5.8
CC1S/C(=C(\C#N)C(=O)NCc2ccco2)N(c2ccc(F)cc2)C1=O (configuration not stated),110.1*,-1.6,+,4.2
CN1/C(=C/c2cccc[n+]2C)Sc2ccccc21,-1.7,-140.4,+,x
CCN(CC)Cc1c(O)c(Cl)cc2c3c(c(=O)oc12)CCCC3,15.3,3.9,i,11.2
Cc1cc[n+](CC(=O)c2ccc(NC(=O)c3ccccc3)cc2)cc1,1.9,16.4,i,7.3
COC1C(=O)CCC2(CO2)C1(O)C1(C)OC1CC=C(C)C (configuration not stated),x,6.1,x,x
S=c1nc(-c2sccc2OCc2ccc(Cl)cc2Cl)[nH][nH]1,9.1,37.4*,i,-0.1
O=c1ccc2cc3c4c(c2o1)CCCN4CCC3,u,162.3,u,9.4
O=S(=O)(Nc1ccc(Cl)cc1)c1cccc2nsnc12,-5.3,-14.8,i,x
COc1ccccc1-n1c(=S)[nH]c2c(sc(=S)n2-c2ccccc2)c1=O,1.6,27.1,i,-1.1
CC(=O)Nc1cccc(NC(=O)CSc2ncc(C(=O)Nc3ccc(F)cc3)c(=O)n2C)c1,x,11.1,x,x
CCCS(=O)(=O)N1CCN=C1SCc1cccnc1,0.8,40.2*,i,15.2
Nc1ccc2c(c1)C/C(=C/c1ccco1)C2=O,93.3*,-30.9,+,21.7
CC(C)C[C@H]1CNC(=S)N1C[C@H]1CCCN1C[C@H](Cc1ccc(O)cc1)N1C[C@H](CC(C)C)N(CCc2ccccc2)C1=S,x,-19.4,x,x
COc1c(F)c(F)c(C(=O)Nc2ccc(-c3nc4ccccc4[nH]3)cc2)c(F)c1F,-2.5,8.4,i,-4.0
SMILES,eIF4H inh,PABP1 MLLE inh,PABP FP inh,eIF4E-4G inh
CCCCCCCCCCCCCCCC[n+]1ccccc1,x,1.2,x,x
CCCN(C(=O)COC(=O)CCC(=O)c1ccccc1)c1c(N)n(Cc2ccccc2)c(=O)[nH]c1=O,x,-32.2,x,x
Cc1ccc(OCC(=O)Nc2ccc(S(=O)(=O)N(C)C3CCN(C)CC3)cc2)c(C)c1,-1.5,-107.0,+,x
COc1ccc(N(CC(=O)NCc2ccccc2)C(=O)CCC(=O)Nc2cc(C)ccn2)c(OC)c1,1.2,12.1,i,88.2*
COc1cccc(NC(=O)C2(C)CCN2Cc2ccccc2OC(F)F)c1 (configuration not stated),x,0.3,x,x
C#CCN(C[C@H]1[C@H](OC(=O)NC2CCCC2)[C@H](OC(=O)NC2CCCC2)C[C@@H](C(=O)OC)[C@H]1C(=O)OC)S(=O)(=O)c1ccc(C)cc1,x,-2.0,x,x
O=C(NC(=S)Nc1ccc(S(=O)(=O)N2CCCC2)cc1)C1CC1,-8.4,14.4,+,-0.7
COc1cccc(N2CCN(C(=O)c3[nH]c(C)c(C(C)=O)c3C)CC2)c1,1.7,8.6,i,-5.2
CCN1CCN(C(=S)c2ccc(O)cc2)CC1,-1.9,32.8,i,1.9
CCCNC(=O)C1(C)CCCN(CC(=O)c2ccccc2OC)C1 (configuration not stated),x,-6.3,x,x
C=C(C)C(=O)Nc1ccc2nn(-c3ccccc3O)nc2c1,x,-2.4,x,x
Fc1cccc(F)c1/C=N/NC(=S)Nc1cccnc1,-2.4,21.6,i,-0.7
CCOC(=O)C1=CCN(S(=O)(=O)c2ccccc2C)C1c1ccc(Cl)c(Cl)c1 (configuration not stated),x,8.8,x,x
